Measurements taken from PubChem BioAssay (NCI).
About 83,000 compounds went through this panel and 20% of them were active in at least one assay; those are over-represented in the sample as a whole.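 Compound tested at a single concentration for 48 hours in 96-well plates; a percent growth value below 10 was scored as active.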 Unmarked numbers belong to inactive results. The source made the active and inactive calls.

What was measured:
Experiment in all cases: NCI-60 one-dose screen, 48 h (100 = growth as untreated, 0 = no growth, -100 = all killed)
NCI-H23 lung = conditions: 10 µM unless noted
NCI-H322M lung = conditions: 10 µM unless noted
HOP-62 NSCLC = conditions: 10 µM unless noted
NCI-H460 lung = conditions: 10 µM unless noted
HOP-92 NSCLC = conditions: 10 µM unless noted
NCI-H522 lung = conditions: 10 µM
A549/ATCC NSCLC = conditions: 10 µM unless noted
786-0 renal = conditions: 10 µM unless noted
DU-145 prostate = conditions: 10 µM unless noted
K-562 leukemia = conditions: 10 µM unless noted
MALME-3M melanoma = conditions: 10 µM unless noted
MDA-MB-231 breast = conditions: 10 µM unless noted
RXF 393 renal = conditions: 10 µM unless noted
SF-268 CNS = conditions: 10 µM unless noted
SF-295 CNS = conditions: 10 µM unless noted
SF-539 CNS = conditions: 10 µM unless noted
UACC-257 melanoma = conditions: 10 µM unless noted
M14 melanoma = conditions: 10 µM unless noted

Compound | growth (NCI-H23 lung) | growth (NCI-H322M lung) | growth (HOP-62 NSCLC) | growth (NCI-H460 lung) | growth (HOP-92 NSCLC) | growth (NCI-H522 lung) | growth (A549/ATCC NSCLC) | growth (786-0 renal) | growth (DU-145 prostate) | growth (K-562 leukemia) | growth (MALME-3M melanoma) | growth (MDA-MB-231 breast) | growth (RXF 393 renal) | growth (SF-268 CNS) | growth (SF-295 CNS) | growth (SF-539 CNS) | growth (UACC-257 melanoma) | growth (M14 melanoma)
COc1ccc(/C=N/NC(=O)c2cnn(CC(O)Cc3ccccc3)c2N)cc1OC1CCCC1 (configuration not stated) | 93.2% | 103% | 85.5% | 98.5% | 86.5% | 92.7% | 96.3% | 97.9% | 91.2% | 99.5% | 99.4% | 86.1% | 85.8% | 98.3% | 83.8% | 87.3% | 110% | 99.5%
CCCCCCCC/C=C\CCCCCCCCOc1cccc(CC(=O)NCC[N+]2(C)CCCCC2)c1 | 71.9% | 92.3% | 67% | 40.1% | 86.9% | 63% | 82.3% | 90.4% | 84.5% | 46.2% | 79.1% | 71.2% | -2.16% (active) | 61.6% | 87.5% | 99.1% | 98.5% | 84.4%
COC(=O)c1c2c(c(C)[n+]([O-])c1C)C(=O)C=C(NCc1ccc(F)c(Cl)c1)C2=O | -65.9% (active) | -38.9% (active) | -51.9% (active) | -38.7% (active) | -42.6% (active) | -39.4% (active) | -47.4% (active) | 3.92% (active) | -99% (active) | -7.41% (active) | -98.3% (active) | -25.6% (active) | -41.1% (active) | -9.98% (active) | -97.5% (active) | -89.7% (active) | -82.8% (active) | -88.4% (active)
COc1cc(OCc2cccc(-c3ccc(C(O)c4nccs4)cc3)c2C)cc(OC)c1C=O (configuration not stated) | 42.1% | 92.1% | 47.9% | 38.8% | 62.5% | 47.3% | 40.2% | 48.2% | 53.6% | 18% | 7.88% (active) | 54.5% | 59.5% | 65% | 35.1% | 69.4% | 13.3% | 32%
COc1cccc2c(=O)c3c(sc12)c(NCCN(C)C)nc1ccccc13 | 32.4% | 26.2% | 27.2% | -53.1% (active) | -3.75% (active) | 29.1% | – | 28.7% | 3.35% (active) | -60.5% (active) | 36.7% | 12.3% | 3.02% (active) | 20.7% | 36% | 22.5% | 29.3% | –
O=C1CCC(N2Cc3c(C#CCCCNC(=O)c4cc5c(o4)C(=O)c4ccccc4C5=O)cccc3C2=O)C(=O)N1 (configuration not stated) | -80.1% (active) | -88.2% (active) | -65.3% (active) | -82% (active) | 52.3% | -61.2% (active) | 30% | 49.7% | -98.1% (active) | 16.2% | -97.6% (active) | -2.23% (active) | -15.4% (active) | -10.1% (active) | -87% (active) | -94.2% (active) | -79% (active) | -87.8% (active)
O=C(NC1CC1)c1cc2n(n1)CC(c1ccccc1)N2 (configuration not stated) | 100% | 99% | 102% | 100% | 85.3% | 91.1% | 99.6% | 101% | 107% | 103% | 104% | 91.3% | 95.6% | 95.2% | 91.8% | 96.3% | 98.3% | 101%
O=c1[nH]c(=S)c2c(n1CCCO)CCC2 | 99.8% | 108% | 104% | 107% | 109% | 88.4% | 100% | 102% | 108% | 93.4% | 92.9% | 102% | 113% | 100% | 102% | 104% | 96.7% | 97%
